Assay outcomes (PubChem BioAssay)
The list is not random: actives were taken first. Their share in the collection is about 3.5%.
ERb SRC1 inh: inhibitors of ERβ-SRC1 coactivator interaction, primary screen, biochemical, TR-FRET, ERβ LBD, SRC-1 peptide. Estrogen receptor beta (Homo sapiens), Q92731. TR-FRET ER-beta LBD / SRC1-Cy5 peptide binding; receptor agonist-loaded with 1 µM estradiol. inhibition, % at 25.6 µM. 1.3% of 86,000 active;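 active = compounds whose percent inhibition of the receptor-coactivator binding signal exceeds about 50% in the single-dose screen, limit read from the data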
Target sequence (Q92731 whole entry, looked up, the tested form may be a part): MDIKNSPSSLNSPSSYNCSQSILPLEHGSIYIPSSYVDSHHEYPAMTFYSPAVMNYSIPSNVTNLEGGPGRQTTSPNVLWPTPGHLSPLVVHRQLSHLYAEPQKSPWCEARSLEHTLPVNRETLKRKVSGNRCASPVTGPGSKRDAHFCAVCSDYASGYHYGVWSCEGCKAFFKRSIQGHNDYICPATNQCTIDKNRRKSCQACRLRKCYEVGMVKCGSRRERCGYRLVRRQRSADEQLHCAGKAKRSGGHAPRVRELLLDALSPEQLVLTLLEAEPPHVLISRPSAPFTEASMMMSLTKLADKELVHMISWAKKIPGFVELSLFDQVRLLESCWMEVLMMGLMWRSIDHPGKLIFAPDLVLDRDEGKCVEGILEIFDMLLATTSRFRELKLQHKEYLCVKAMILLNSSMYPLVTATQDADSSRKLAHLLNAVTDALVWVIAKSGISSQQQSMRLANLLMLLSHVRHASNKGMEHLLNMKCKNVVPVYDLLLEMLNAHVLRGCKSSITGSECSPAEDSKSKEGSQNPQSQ
MMP13 inh: human MMP13 inhibitors, primary screen, biochemical, FRET peptide cleavage | 0.07% of 65,000 active | Collagenase 3 (Homo sapiens), P45452 | AID 570, 2006 | MMP-13 fTHP FRET cleavage, Mca fluorescence | inhibition, % at 4 µM;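 active = inhibition above the mean of compound-free control plate wells plus 3 SD, cut at about 14% in these data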
ERa coact pot: enhancers of ERα–SRC-1 coactivator binding, primary screen, biochemical, TR-FRET, ERα LBD, low estradiol. coactivator binding (% of control), % at 25.6 µM. TR-FRET ERalpha-LBD/SRC-Cy5 coactivator binding, 2 h; 100 = basal binding, no effect. Estrogen receptor (Homo sapiens), P03372. AID 639, 2007. 1.3% of 86,000 active; in the data active = activity above about 200%;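 also: binding measured in presence of low estradiol as agonist stimulus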
ERa coact inh: ERα–SRC-1 coactivator interaction inhibitors, primary screen, biochemical, TR-FRET, ERα LBD, estradiol-bound; TR-FRET ER-alpha LBD / SRC-1 peptide; inhibition, % at 25.6 µM; 1.7% of 86,000 active; in the data active = inhibition above about 50%
Smad3 FoxH1 inh: Smad3/FoxH1 peptide binding inhibitors, primary screen, biochemical, TR-FRET; 0.29% of 88,000 active; inhibition, % at 25 µM; Mothers against decapentaplegic homolog 3 (Homo sapiens), P84022; TR-FRET Smad3/Dy647-FoxH1 peptide binding, europium anti-His;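 active = compounds that reduce the energy-transfer binding signal between the protein and its labelled peptide by more than half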
MT1-MMP txn act: MT1-MMP promoter reporter activation – cell-based, luciferase luminescence, primary screen | HT1080 MT1-MMP promoter luciferase reporter, overnight; stronger effect = higher value | activation factor at 10 µM | 0.16% of 86,000 active | AID 750, 2007;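 active = activation factor of at least 2 for MT1-MMP transcription at 10 µM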
Hits are given with their value; - = inactive; . = not tested or not shown; [ ] = dose if it differs, or a comment.

SMILES | ERb SRC1 inh | MMP13 inh | ERa coact pot | ERa coact inh | Smad3 FoxH1 inh | MT1-MMP txn act
Cc1ccc(S(=O)(=O)c2nc(S(C)(=O)=O)sc2N(C)C)cc1 | - | - | - | - | - | -
COc1ccc(S(=O)(=O)N(Cc2ccccc2)Cc2nc3ccccc3c(=O)[nH]2)cc1 | - | - | - | - | - | -
COc1ccc(CCC2(C)NC(=O)NC2=O)cc1 (centres undefined) | - | - | - | - | - | -
COc1cccc(-n2nnnc2SCC(=O)Nc2ccc(C(C)=O)cc2)c1 | - | . | 332 | - | - | -
COc1cc(C2CC(=O)N3CN(c4ccccc4C)CSC3=C2C#N)cc(OC)c1OC (centres undefined) | - | - | 252.8[fluorescence artefact?] | - | - | -
COC(=O)C1=C(C)NC(C)=C(C(=O)OC)C1c1cc2ccc(C)cc2[nH]c1=O | - | - | - | - | - | -
COc1ccc(-n2nnnc2SCC(=O)c2cccc(OC)c2)cc1 | - | - | - | - | - | -
CCc1ccc(OCC(=O)Nc2ccc(-c3nc4ccccc4o3)c(O)c2)cc1 | 70[fluorescence artefact?] | - | - | 80[fluorescence artefact?] | - | -
C=COC(=O)CSc1nc(-c2cccs2)ccc1C#N | - | - | - | - | - | -
Cc1ccc(-c2nnn(CC(=O)Nc3ccc4nn(-c5ccccc5)nc4c3)n2)o1 | - | - | - | 58 | - | -
CCCSC1=N/C(=C\C=C\c2ccco2)C(=O)S1 | 63 | - | - | 75[fluorescence artefact?] | - | -
Cc1nc2cc(-c3cccc(Cl)c3)nn2c(N2CCN(C(=O)c3ccco3)CC2)c1C | - | - | - | - | - | -
Cc1cc(O)c(-c2cc(O)c(C)cc2O)cc1O | . | . | . | . | 83 | .
COc1ccc(-c2ccc(-c3noc(-c4ccccc4F)n3)c(OC)n2)cc1 | - | - | 241[fluorescence artefact?] | - | - | -
COc1cc(Nc2ccc(C)cc2)c([N+](=O)[O-])nc1[N+](=O)[O-] | - | . | - | - | - | -
CCOc1cc(OCC)cc(C(=O)O)c1 | - | . | - | 99[fluorescence artefact?] | - | -
Nc1nc(-c2ccc(F)cc2)cc(C(F)(F)F)n1 | - | . | - | - | - | .
OC1CCCN(Cc2c3ccccc3cc3ccccc23)C1 (centres undefined) | - | . | - | - | - | -
O=C(NC(=O)c1ccc(Cl)cc1)Nc1cc(N2CCCCC2)ncn1 | 65[fluorescence artefact?] | - | 243 | 72[fluorescence artefact?] | - | -
CN(C)c1ccc(/C=C/C(O)=C2/C(=O)N(C)C3(C)CC2c2ccccc2O3)cc1 (centres undefined) | 60.3[fluorescence artefact?] | - | - | 73.7[fluorescence artefact?] | - | -
c1ccc(-c2cc(-c3nn4c(-c5ccco5)nnc4s3)c3ccccc3n2)cc1 | 54[fluorescence artefact?] | - | - | 70[fluorescence artefact?] | - | -
Cc1cnc(C(=O)OCC(=O)c2csc(N3CCCCC3)n2)cn1 | 57 | - | - | 54[fluorescence artefact?] | - | -
Cc1ccc(O)c(Sc2cc(C)ccc2O)c1 | - | - | - | - | - | -
Cc1cc(NC(=O)CSc2ccc3nnc(-c4ccc(Cl)cc4)n3n2)no1 | - | - | - | - | - | -
COc1ccc(N2C(=O)CCC2=O)cc1 | - | - | - | 52[fluorescence artefact?] | - | -
SMILES | ERb SRC1 inh | MMP13 inh | ERa coact pot | ERa coact inh | Smad3 FoxH1 inh | MT1-MMP txn act
CN1C(=O)CSc2ccc(NC(=O)N3CCN(c4ccccn4)CC3)cc21 | - | - | - | - | - | -
N#Cc1ccc(NC(=O)c2sc3cc(C(F)(F)F)cnc3c2-c2cccs2)cc1 | - | . | 330.0[fluorescence artefact?] | - | - | -
Cc1cc(-c2nc3c4c5c(sc4[nH]c(=O)n3n2)CCC5)c(C)o1 | 96[fluorescence artefact?] | - | - | 97[fluorescence artefact?] | - | -
COc1cc(OC)c(-c2nn3c(-c4ccco4)nnc3s2)cc1OC | - | - | - | - | - | -
COc1ccc(NC(=O)c2ccccc2NC(=O)COc2ccccc2)cc1 | - | . | 211[fluorescence artefact?] | 56[fluorescence artefact?] | - | -
CCN1CCc2nc(NC(=O)c3ccc4c(c3)OCCO4)sc2C1 | - | - | - | 51[fluorescence artefact?] | - | -
COc1ccc(-c2cc(=O)c3ccccc3s2)cc1 | - | - | - | - | - | -
